Source: PubChem BioAssay AID1851 (National Center for Advancing Translational Sciences (NCATS), 2009)
Screen size: about 16,000 compounds; about 5,700 (36%) were called active. Not shown: some 24% with an inconclusive outcome. The list shows a part of the results. Values without a mark were called inactive. The call rests on the fitted dose curve; in most records, active means well fitted curve in the direction sought with a large enough effect; inconclusive means small, poorly fitted or top-dose-only effect, or effect the other way; inactive means no such curve, though single readings can be large or run the other way.

Each molecule was assayed against Cytochrome P450 1A2 (Homo sapiens) (UniProt P05177) (assay: Cytochrome panel assay with activity outcomes). Settings: recombinant CYP, pro-luciferin dealkylation, luminescence, p450-cyp1a2; series mostly up to 57.1 µM; activity, negative = inhibition: at the top concentration.
Cytochrome P450 1A2 (Homo sapiens), sequence (P05177 whole entry, looked up): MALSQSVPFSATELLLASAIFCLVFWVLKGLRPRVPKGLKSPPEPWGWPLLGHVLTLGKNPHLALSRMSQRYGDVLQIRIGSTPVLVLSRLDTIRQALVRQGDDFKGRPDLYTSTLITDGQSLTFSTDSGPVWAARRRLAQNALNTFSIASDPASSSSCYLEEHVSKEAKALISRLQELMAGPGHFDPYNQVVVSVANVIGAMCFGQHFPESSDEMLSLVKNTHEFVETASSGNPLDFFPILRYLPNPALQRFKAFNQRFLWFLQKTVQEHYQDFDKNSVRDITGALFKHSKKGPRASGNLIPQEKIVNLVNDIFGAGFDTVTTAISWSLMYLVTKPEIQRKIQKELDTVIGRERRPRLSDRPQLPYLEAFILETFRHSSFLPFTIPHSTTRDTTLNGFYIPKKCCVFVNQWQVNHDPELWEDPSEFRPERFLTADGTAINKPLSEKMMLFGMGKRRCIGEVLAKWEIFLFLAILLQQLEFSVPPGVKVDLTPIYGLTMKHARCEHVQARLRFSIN
On the % scale 0 is the no-effect control and ±100 the full control effect.

Structure (SMILES)	activity, negative = inhibition	AC50
c1nc(NCCN2CCOCC2)c2cc(-c3ccoc3)ccc2n1	–	12.6 µM (active)
Cc1ccccc1N=C(N)Nc1ccccc1C	-9.83%	–
c1cnc2ccc(C(c3nnnn3C3CCCC3)N3CCN4CCCC4C3)cc2c1 (configuration not stated)	-6%	–
Cc1cc(C(=O)O)c(=O)[nH]c1C	-11.4%	–
CSc1nnnc2ccccc12	–	3.16 µM (active)
N#CC(C#N)=CNCCN1CCN(C=C(C#N)C#N)CC1	-15.4% [at 2.29 µM]	–
COc1cccc(-c2cc(C(F)(F)F)nc(N3CCCCC3)n2)c1	–	1 µM (active)
O=C(NOC(=O)c1cc(Br)ccc1Cl)c1cccs1	-19.8%	–
Cc1ccc(S(=O)(=O)N[C@@H]2COC(=O)C/C=C\[C@H](C)COC(=O)N[C@@H](C)C(=O)C/C=C\[C@H]2C)cc1	-0.145% [at 11.4 µM]	–
CCOC(=O)Cn1c(=O)oc2cc(S(=O)(=O)NCCc3ccc(OCC)c(OCC)c3)ccc21	–	12.6 µM (active)
COCCCNC(=O)Cn1nc(-c2ccccc2OC)ccc1=O	-16%	–
COC(=O)C[C@@H]1O[C@H]1[C@H](C)[C@@H](OC)C(C)C	-6.59% [at 11.4 µM]	–
CN(C)c1ccc(-c2nccc(NCc3ccccc3)n2)cc1	–	1.26 µM (active)
CCCCCOC(=O)c1c(N)n(CCOC)c2nc3ccccc3nc12	–	1 µM (active)
CCOc1cc(/C=C2/NC(=O)N(CC(=O)Nc3cccc(C)c3)C2=O)ccc1OC	1.61%	–
CON1C(=O)C(=O)N(OC)C2CCCCC21 (configuration not stated)	14%	–
CCOC(=S)SCC(=O)O	-12.2% [at 11.4 µM]	–
Cc1c(C(=O)NC2CCCc3ccccc32)oc2ccc(S(=O)(=O)N3CCOCC3)cc12 (configuration not stated)	-18%	–
CC1=NN(c2ccc(C)cc2C)C(=O)C1C(c1ccccc1)C1C(=O)N(c2ccc(C)cc2C)N=C1C (configuration not stated)	-9.21%	–
CN(C)c1nc(C#N)nc(N2CCOCC2)n1	–	1.58 µM (active)
O=C(NC[C@@H](O)CO)c1c(I)c(C(=O)NC[C@@H](O)CO)c(I)c(N(CCO)C(=O)CO)c1I	1.79% [at 25.6 µM]	–
COc1ccc(C(=O)N2CCC3(CCCN(Cc4cc(C(F)(F)F)cc(C(F)(F)F)c4)C3)CC2)cc1	11.6%	–
COc1ccc(C(=O)N/N=C/c2cccc3cccnc23)cc1	–	2 µM (active)
CC(C)C(NS(=O)(=O)c1cccs1)C(=O)NCCN1CCN(c2ccccc2)CC1 (configuration not stated)	-16.6%	–
O=C(Nc1ccccc1C(=O)Nc1ccc2c(c1)OCO2)c1ccco1	–	8.91 µM (active)
COc1ccc(NC(=O)CN2c3cccc4cccc(c34)S2(=O)=O)cc1	–	3.16 µM (active)
NC(N)=NNC(=O)C(=O)O	-1.69% [at 11.4 µM]	–
